Results as given in the supplement of paper PMC6555819.

What was measured:
Assay in all cases: PBM binding z-score (relative to random genomic background probes); higher = stronger binding; sequences stand for … in GC…GCGATTGACAGCGTAGAATGAAGG
[1] = tested on: FXR:RXRa (NR concentration 270 nM, RXRa partner concentration 90 nM)
How it was run: (§1)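 The probes on custom Agilent 4×180K protein-binding microarrays were double-stranded, with 34-nt variable regions bearing direct-repeat seeds, single-nucleotide variants, half-site ablations and random human genomic background sequences. Incubation lasted 1 h with ligand-free nuclear receptor dimers in PBS pH 7.4, 2% milk, 0.02% Triton X-100, 1 mM DTT, 0.2 mg/mL BSA and 0.4 mg/ml salmon testes DNA. Antibodies against each partner (one per run) detected bound dimers, and fluorescence scans were regression-normalized. Binding z-scores take the random background probes as reference.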

[2] = tested on: LXRa:RXRa (NR concentration 270 nM, RXRa partner concentration 90 nM)
How it was run: as §1

[3] = tested on: LXRa homodimer (NR concentration 270 nM)
How it was run: as §1

[4] = tested on: LXRb:RXRa (NR concentration 270 nM, RXRa partner concentration 90 nM)
How it was run: as §1

[5] = tested on: LXRb homodimer (NR concentration 270 nM)
How it was run: as §1

[6] = tested on: PPARa:RXRa (NR concentration 270 nM, RXRa partner concentration 90 nM)
How it was run: as §1

[7] = tested on: PPARg:RXRa (NR concentration 180 nM, RXRa partner concentration 90 nM)
How it was run: as §1

[8] = tested on: PPARg:RXRa 270nM:90nM, anti-RXR (NR concentration 270 nM, RXRa partner concentration 90 nM)
How it was run: as §1

[9] = tested on: PPARg:RXRa 30nM:10nM, anti-RXR (NR concentration 30 nM, RXRa partner concentration 10 nM)
How it was run: as §1

[10] = tested on: PPARg:RXRa 90nM:30nM, anti-RXR (NR concentration 90 nM, RXRa partner concentration 30 nM)
How it was run: as §1

| Sequence | PBM binding z-score [1] | PBM binding z-score [2] | PBM binding z-score [3] | PBM binding z-score [4] | PBM binding z-score [5] | PBM binding z-score [6] | PBM binding z-score [7] | PBM binding z-score [8] | PBM binding z-score [9] | PBM binding z-score [10] |
| --- | --- | --- | --- | --- | --- | --- | --- | --- | --- | --- |
| TGAATGAGCTTATAAGATCAGGGAACGTTGCAAA | -0.538 | -0.891 | -0.553 | -0.584 | -0.76 | -0.485 | -0.117 | -0.382 | 0.0852 | -0.46 |
| TCTTGTCGATCAACAGGAGGTTAAGAAAGATCGA | 0.21 | 0.937 | 0.145 | 0.977 | -0.356 | 1.11 | -0.231 | 0.969 | 1.86 | 1.64 |
| TGAACGAGGTTAAAGATCAGGGAACGTGGCGTCG | 2.87 | 2.22 | -0.236 | 1.57 | -0.0519 | 4.05 | 5.17 | 5.68 | 4.28 | 6 |
| GATACCGGGTCAGCTAGAGGCCAGAGTATGGAAA | 2.65 | 1.51 | -0.9 | 1.21 | -1.03 | 3.5 | 2.92 | 2.42 | 0.487 | 1.18 |
| CCTACTGGGCCACGAAAGGTCAATGATTCAGTGA | 3.22 | 4.61 | 2.93 | 3.95 | -0.0572 | 4.44 | 4.52 | 4.6 | 1.66 | 3.59 |
| TCTTGTAGATCAAGCAGGTTAACAAAGCCTGAGT | 0.489 | 0.545 | 0.00608 | 0.81 | -0.426 | 0.99 | -0.0763 | 1.23 | 2.44 | 2.04 |
| ATCTCTAGGTAAGACTGAGTTCAGTGAAGAACGC | 0.449 | 0.657 | 0.601 | 0.352 | 0.691 | 0.568 | -0.0566 | 0.369 | 0.167 | 0.0734 |
| CAGCCTACGTCAGGGCCAGTATAGGAGGAACGTT | -0.299 | -0.664 | -0.318 | -0.547 | -1.11 | -0.518 | 0.171 | -0.999 | -0.483 | -0.832 |
| TCTAGTAGATCAAGCAGGTTAAGAAAGCCTGAGT | -0.193 | -0.025 | -0.279 | 0.194 | -0.909 | 0.517 | -0.406 | 1.3 | 2.82 | 1.92 |
| TCTATTAGTTGATTAGGGCAACAGAAACAGCGGA | 0.997 | 0.779 | 0.0498 | 0.646 | 0.947 | 1.01 | 0.317 | 1.96 | 3.53 | 2.85 |
| TCATATAGGTAAATGCTAGGTGATAGTCCGATCT | 0.869 | 0.734 | -0.164 | 0.564 | -0.125 | 1.2 | 1.13 | 2.24 | 3.56 | 2.87 |
| TCTTCTAGGTCAACGATGGTCAGCTAATCTGCTA | 4 | 3.57 | 0.955 | 2.54 | 2.65 | 4.34 | 6.09 | 5.82 | 5.08 | 5.64 |
